Screening results as filed in PubChem.
KB-3-1 cytotox: KB-3-1 parental cell cytotoxicity. KB-3-1 viability, CellTiter-Glo ATP luminescence, 72 h. Potency, µM (doses to about 46.1 µM), hits mostly cytotoxic. 400,000 tested, 1.4% active. AID 1347075; further: potency means the concentration at half of the fitted maximal effect; on the % scale 0 is the no-effect control and ±100 the full control effect; nearly all actives have a fitted effect of over 60% in size
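Viability of parental KB-3-1 cells, measured by CellTiter-Glo luminescence, followed a 72 h incubation at 37 °C with pinned compounds in phenol-red-free DMEM containing 10% FBS.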
SW480 rereplic: DNA re-replication induction in SW480 cells; SW480 DNA re-replication, Hoechst DNA content imaging, 48 h; Potency, µM (titrated, usually from 46.1 µM), for inactives: top-dose re-replication activation, most hits filed as activators; 340,000 tested, 1.8% active; AID 624297; further: potency means the concentration at half of the fitted maximal effect; % of control where 0% means no effect; nearly all actives have a fitted effect of over 55% in size
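250 cells/well; 23 nL cpd via pin tool; 48 hr, 37 C, 5% CO2; Hoechst 40 min; imager read of total nuclear intensity, ex 405/em 500-530 nm.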
MCF10A rerep: DNA re-replication induction in MCF 10a cells; 350,000 tested, 2.9% active; MCF 10A DNA re-replication, Hoechst nuclear intensity, 48 h; Potency, µM (doses to about 46.1 µM), for the others: at the top dose activity, positive = re-replication, hits mostly activators; AID 624296; further: potency means the concentration at half of the fitted maximal effect; % of control where 0% means no effect; nearly all actives have a fitted effect of over 50% in size
D3 ag: D3 dopamine receptor (human) agonism | P35462 | D3R DiscoveRx beta-arrestin cells, luminescence, 90 min | max activation, % | AID 652048 | 410,000 tested, 0.58% active; in the data active means max activation above about 30%; further: 0% is about no effect
Target sequence (P35462 whole entry, looked up): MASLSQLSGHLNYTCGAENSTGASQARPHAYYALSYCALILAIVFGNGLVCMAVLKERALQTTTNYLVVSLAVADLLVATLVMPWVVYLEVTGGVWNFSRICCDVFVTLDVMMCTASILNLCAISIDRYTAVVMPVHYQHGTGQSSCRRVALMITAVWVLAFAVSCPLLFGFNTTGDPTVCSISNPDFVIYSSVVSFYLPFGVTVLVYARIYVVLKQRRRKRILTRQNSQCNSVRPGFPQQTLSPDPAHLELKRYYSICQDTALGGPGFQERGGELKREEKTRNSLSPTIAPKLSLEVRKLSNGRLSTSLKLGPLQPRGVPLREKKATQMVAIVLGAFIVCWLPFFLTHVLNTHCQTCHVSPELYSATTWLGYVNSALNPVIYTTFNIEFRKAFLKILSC
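Agonist-mode cell screen: cells plated at 1500/well and incubated overnight at 37 °C, then exposed to library compounds for 90 min at 37 °C. Detection reagent was added for 30–60 min at room temperature, and luminescence was read.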
DRD3 antagonist: blocks the human D3 dopamine receptor | D3R cells, DiscoveRx beta-arrestin luminescence, antagonist mode; active compounds read low | max response, negative = inhibition, % | 360,000 tested, 2.5% active | AID 652054; in the data active means max response below about -50%; inconclusive means no clear call, values can overlap the other calls; further: on the % scale 0 is the no-effect control and ±100 the full control effect
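Cells expressing the human receptor were seeded at 1500 cells/well, incubated overnight at 37 degrees C in 5% CO2, then exposed to library compounds with dopamine controls for 90 minutes at 37 degrees C before luminescent detection.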
KB-V1 cytotox: kills drug-selected multidrug resistant KB-V1 cells; KB-V1 MDR cells viability, CellTiter-Glo, 72 h; Potency, µM (doses to about 46.1 µM), most hits filed as cytotoxic; 400,000 tested, 3.4% active; AID 1347076; further: potency means the concentration at half of the fitted maximal effect; on the % scale 0 is the no-effect control and ±100 the full control effect; nearly all actives have a fitted effect of over 60% in size
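Cytotoxicity toward P-gp-expressing KB-V1 cells was determined as loss of CellTiter-Glo luminescence after 72 h at 37 degrees C. Compounds were tested in quantitative HTS format across a concentration range, with curves fitted to normalized data.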
Starred values were filed as active, the others as inactive; i = inactive; ? = inconclusive; · = no result given. This is a sample that favours compounds with a hit; in the whole collection about 8.9% have one here. Unless noted, the call rests on the fitted dose curve; in most records, active means well fitted curve in the direction sought with a large enough effect; inconclusive means small, poorly fitted or top-dose-only effect, or another doubt; inactive means no such curve, though single readings can be large; an effect the other way counts as inactive or inconclusive.

SMILES	KB-3-1 cytotox	SW480 rereplic	MCF10A rerep	D3 ag	DRD3 antagonist	KB-V1 cytotox
CCCCCN(CCCCC)c1ccc(/C=C/c2ccnc3ccccc23)cc1	i	·	·	·	·	?
Cc1nc(SCc2nc3ccc(C(=O)c4ccccc4)cc3[nH]2)c2oc3ccccc3c2n1	i	5.4%	?	·	·	i
COc1cc(C2C3=C(COC3=O)OC(C)(C)Oc3cc4c(cc32)OCO4)cc(OC)c1OC (configuration not stated)	0.731µM*	1.16µM*	1.16µM*	-7.4	-9.5	3.66µM*
C[C@@H]1C(c2cccc(Cl)c2)=NN(c2ccc(Br)cc2)[C@H]1C(=O)N1CCOC1=O	i	3.26µM*	?	16.8	44.9	i
CCc1cccc(NC(=O)CSc2ncc3c(n2)-c2cc(Cl)ccc2N(C)S3(=O)=O)c1	i	·	·	-15.0	·	i
CCc1nnc(NC(=O)CSc2nccn2-c2cc(C)cc(C)c2)s1	18.4µM*	?	?	-0.5	10.6	i
O=C(COC(=O)C1CC2C=CC1C2)Nc1cccc(S(=O)(=O)N2CCCCC2)c1 (configuration not stated)	i	-3.3%	12.7%	31.4*	7.4	i
Cc1ccc2cc3c(N)[nH]nc3nc2c1	i	·	-6.9%	2.6	20.7	18.4µM*
O=C(c1ccc(Cl)c(S(=O)(=O)N2CCOCC2)c1)N1CCCCCC1	i	-3.5%	?	-7.7	1.7	?
COc1ccc(S(=O)(=O)N2CCCCCC2)cc1C(=O)OCC(=O)NC(C)(C)C	i	-13.6%	17.3%	38.6*	1.6	i
COc1cccc(CNCc2ccco2)c1O	i	5.2%	-11.6%	-2.1	-6.3	i
CCc1ccc(NC(=O)N(C2CCCCC2)C(C)c2cccnc2)cc1 (configuration not stated)	i	-7.1%	-2.2%	-2.3	2.4	20.6µM*
CC(=O)c1ccc(NC(=O)COC(=O)c2ccccc2Nc2ccccc2)cc1	i	-0.9%	16.1%	-0.5	-51.1*	i
C[C@H](CO)N1C[C@H](C)[C@@H](CN(C)C(=O)c2ccc(F)cc2)Oc2cc(Br)ccc2S1(=O)=O	?	·	·	-4.5	-95.2*	i
CCCC(c1c(C)n(C)n(-c2ccccc2)c1=O)c1c(C)n(C)n(-c2ccccc2)c1=O	20.6µM*	-44.2%	-9.9%	1.5	-12.7	?
Cc1ccc(C#N)c(SCCN2CCCCC2)n1	i	1.0%	-2.0%	-16.2	-16.3	i
COCCn1c(=N)c(C(=O)NCCc2ccccc2)cc2c(=O)n3cccc(C)c3nc21	i	1.84µM*	?	3.4	0.8	i
S=C(NCCSCc1ccc(Cl)c(Cl)c1)Nc1ccccc1	i	?	25.9µM*	3.4	-21.4	i
O=C(Nc1ccccc1)C1CCN(c2ncc(-c3ccc4c(c3)OCCCO4)s2)CC1	i	·	·	·	·	i
Nc1ccn([C@@H]2O[C@H](CNCc3cnc(N4CCOCC4)s3)[C@@H](O)[C@H]2O)c(=O)n1	i	·	·	5.0	27.6	i
CCCn1c(C)cc(C(=O)CSc2nc3nc(C)cc(C)n3n2)c1C	i	-5.3%	8.4%	14.5	-6.0	6.51µM*
Cc1cccc(Nc2nc(N3CCOCC3)nc(N3CCOCC3)n2)c1	i	27.5%	5.2%	-6.7	15.5	i
COc1ccccc1NS(=O)(=O)c1cc(NC(=O)c2ccc(Cl)nc2)ccc1Cl	?	0.9%	18.4µM*	3.7	39.7	8.2µM*
COC(=O)c1cc2oc(C)cc2n1CC(=O)Nc1cc(Cl)ccc1OC	i	·	·	-1.0	·	i
CCc1ccc(NC(=O)C(=O)NCCN2CCN(C(=O)c3ccc(OC)cc3)CC2)cc1	i	·	·	-0.5	-11.6	?
SMILES	KB-3-1 cytotox	SW480 rereplic	MCF10A rerep	D3 ag	DRD3 antagonist	KB-V1 cytotox
CCC(C(=O)NCCc1ccc(C)cc1)n1nc(C)c2c(C)n(-c3ccccc3)nc2c1=O (configuration not stated)	i	?	-1.8%	-11.1	-78.8*	i
Cc1ccnc2ccc(I)cc12	i	·	·	·	·	i
Cn1c(NCCCO)nc2c(c1=O)C1(CCCCC1)Cc1ccccc1-2	i	0.2%	18.4µM*	-6.8	-5.1	i
CCCOc1ccc(CNC(=O)c2oc3ccc4c(c3c2C)C(=O)CC(C)(CC)O4)cc1 (configuration not stated)	i	·	·	-0.8	·	i
CCOC(=O)C1CCCN(CCC(=O)Nc2ccc(Br)cc2)C1 (configuration not stated)	i	-7.2%	-0.7%	-16.2	-50.3*	i
Cc1cc(C)cc(OCC(=O)Nc2ccc(S(=O)(=O)Nc3onc(C)c3C)cc2)c1	i	·	·	3.3	·	i
CCS(=O)(=O)NCCc1sc2nc(-c3ccc(OC)cc3)nn2c1C	·	·	·	4.0	·	·
N=c1n(CC(=O)c2ccc(Br)cc2)c2ccccc2n1Cc1ccccc1	?	-2.6%	12.1%	-12.1	36.8	?
CCOC(=O)CSc1nc2c(sc(=S)n2-c2ccccc2OC)c(=O)n1Cc1ccco1	i	6.5%	4.4%	4.1	-26.3	9.2µM*
CSc1ccc(CN2CCC2(C)C(=O)NC2CCN(Cc3ccccc3)CC2)cc1 (configuration not stated)	i	·	·	-18.5	-110.7*	i
Cc1ccc(NC(=O)c2cc3c([nH]c2=O)CC(c2ccccc2)CC3=O)cc1 (configuration not stated)	?	·	·	·	·	i
CC1CCN(C(=O)c2cc(-c3cccc(Cl)c3)on2)CC1	i	·	·	-19.8	·	i
COc1ccc(-c2cc(C(F)F)n3ncc(C(=O)n4ccnc4C)c3n2)cc1	i	?	16.4µM*	-4.5	-15.8	i
O=C(Nc1nnc(S(=O)(=O)N2CCCCC2)s1)c1ccc(F)cc1	i	·	·	-9.4	·	?
CCCN(CCC)S(=O)(=O)c1ccc(NC(=O)Cc2cccs2)cc1	i	-1.3%	3.4%	0.2	-4.2	?
CCOc1ccc(C2C3=C(Nc4nc(N)[nH]c(=O)c42)c2ccccc2C3=O)cc1 (configuration not stated)	i	-7.1%	0.2%	4.7	9.9	i
CCOc1ccc(C(=O)OCc2cc(=O)n3nc(C4CCCCC4)sc3n2)cc1	i	·	·	0.4	·	i
Cc1sc(NC(=O)COc2ccccc2)c(C#N)c1-c1ccccc1	i	-6.0%	-2.9%	20.3	-10.1	16.4µM*
CCOc1ccc(OCc2ccc(C(=O)NN=Cc3ccc[nH]3)cc2)cc1	2.31µM*	8.6%	?	2.8	0.4	i
CCCOc1ccc(CN(C(=O)c2nc(SC(C)C)ncc2Cl)C2CCS(=O)(=O)C2)cc1 (configuration not stated)	i	·	·	-4.1	·	i
COc1ccc(OC)c(CN2CCC(CNC(=O)Nc3cccc(Cl)c3)CC2)c1	?	3.9%	1.8%	-20.9	?	?
